Experimental findings from PubChem BioAssay (EPA / NIEHS) are described below.

Records with an inconclusive call do not appear. Where a structure was tested more than once in an assay, its records may differ in their call. The source made the active and inactive calls. Rule for the calls: active = hit-call score of the fitted dose curve at least 0.9, where 1 is the maximum; inconclusive = response in the unintended direction; inactive = score below 0.9.

In this assay the target is human Peroxisome Proliferator-activated Receptor delta (PPARd), PPARD (gene 5467) (UniProt Q03181). Briefly: ATG_PPARd_TRANS: Attagene TRANS-FACTORIAL HepG2 Assay for human Peroxisome Proliferator-activated Receptor delta (PPARd) (AID 2283002). The protocol: ATG_TRANS is a cell-based, multiplexed-readout assay that uses HepG2, a human liver cell line, with measurements taken at 24 hours after chemical dosing in a 24-well plate.ATG_PPARd_TRANS is one of 30 assay component(s) measured or calculated from the ATG_TRANS assay. It is designed to make measurements of mRNA induction, a form of inducible reporter, as detected with fluorescence intensity signals by Reverse transcription polymerase chain reaction (RT-PCR) and Capillary electrophoresis technology.Data from the assay component ATG_PPARd_TRANS was analyzed into 1 assay endpoint. This assay endpoint, ATG_PPARd_TRANS, was analyzed in the positive analysis fitting direction relative to DMSO as the negative control and baseline of activity. Using a type of inducible reporter, measures of mRNA for gain-of-signal activity can be used to understand the reporter gene at the transcription factor-level as they relate to the gene PPARD. Furthermore, this assay endpoint can be referred to as a primary readout, because this assay has produced multiple assay endpoints where this one serves a reporter gene function. To generalize the intended target to other relatable targets, this assay endpoint is annotated to the nuclear receptor intended target family, where the subfamily is non-steroidal.
Chain of human Peroxisome Proliferator-activated Receptor delta (PPARd), PPARD (gene 5467) (Q03181 whole entry, looked up): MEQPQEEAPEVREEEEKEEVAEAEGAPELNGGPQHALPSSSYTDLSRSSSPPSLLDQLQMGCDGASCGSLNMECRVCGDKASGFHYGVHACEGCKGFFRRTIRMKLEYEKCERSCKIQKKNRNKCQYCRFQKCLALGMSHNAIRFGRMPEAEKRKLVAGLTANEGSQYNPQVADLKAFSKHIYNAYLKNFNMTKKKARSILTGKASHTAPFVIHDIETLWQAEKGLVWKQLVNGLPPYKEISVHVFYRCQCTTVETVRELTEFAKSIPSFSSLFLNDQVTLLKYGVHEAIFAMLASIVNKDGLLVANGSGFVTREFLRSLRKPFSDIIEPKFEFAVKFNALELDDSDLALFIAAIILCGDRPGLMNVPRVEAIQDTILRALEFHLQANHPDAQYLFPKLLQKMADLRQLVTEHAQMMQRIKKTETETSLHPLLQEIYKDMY
Human liver HepG2 cells are transiently transfected with multiple reporter transcription units (MRTUs) in 6-well plates using FuGene 6 reagent (Roche; 3 ml FuGene/1 mg DNA). The MRTU constructs are regulated by a cis-regulating element (promoter). […] A major difference between the CIS and TRANS system is that in CIS activities of endogenous TFs are measured, whereas the TRANS assay evaluates changes in activities of exogenous, chimeric NR-Gal4 proteins. […] At the end of 24 hour incubation, total RNA was isolated using TriZol reagent (Invitrogen). The isolated RNA is then reverse-transcribed using oligo(dT) primer and Mo-MLV reverse transcriptase (Invitrogen) with DNAse I (Ambion) treatment for 30 min. The one-tenth of the produced cDNA was amplified by PCR using Taq DNA polymerase (Invitrogen) and two reporter sequence-specific primers. The PCR products were fluorescently labeled by primer extension with 6-arboxyfluorescein (6-FAM) 5'-labeled reporter sequence-specific primer (2 min at 95 C, 20 s at 68 C and 10 min at 72 C) and these products were digested with 5U of HpaI (New England Biolabs) for 2h at 37 C. The fragments were purified using Qiaquick PCR columns (Qiagen), analyzed on an ABI 3130xL genetic analyzer (Applied Biosystems) with peak positions identified by using a set of X-rhodamine (ROX)-labeled MapMarker1000 molecular weight standards (BioVentures). The raw capillary electrophoresis data was processed using Attagraph software (Attagene).
For the compound `CC(C)c1cccc(C(C)C)c1`, the compound was called inactive.
On the same count and under the same terms, the entry for `CC(=O)OCC(COC(C)=O)OC(C)=O` is “inactive”.
On the same count and under the same terms, with `CCCCCCC(C=O)=Cc1ccccc1` the entry was “inactive”; with `Cc1cc(SC2=C(O)C[C@@](CCc3ccc(N)cc3)(C(C)C)OC2=O)c(C(C)(C)C)cc1CO`, “inactive”; with `CN(C)C(=O)NC1(c2ccccc2)CCN(CC[C@@]2(c3ccc(F)c(F)c3)CN(C(=O)c3ccccc3)CCO2)CC1`, “inactive”.
The same measure, in the same setting: the entry for `CCC(C)N(C)C(=O)c1cc2ccccc2c(-c2ccccc2Cl)n1` (stereo not given) is “inactive”.
Usually AC50 stands for the concentration at which the activity in the assay is half-maximal. With `CC(=O)O[C@]1(C(C)=O)CC[C@H]2[C@@H]3C=C(Cl)C4=CC(=O)[C@@H]5C[C@@H]5[C@]4(C)[C@H]3CC[C@@]21C`, the result was inactive and the AC50 is 100 µM (active).
Regarding `O=C1CCCCC1`, the compound was classed as inactive.
On the same count and under the same terms, with `CC1(C)C(=O)NC(=O)N1CO` the entry was “inactive”; with `CC(C)(O)c1ccc(CNC(=O)c2cccnc2Oc2ccc(F)cc2)cc1`, “inactive”; with `O=C(O)c1[nH]n(-c2ccc(S(=O)(=O)O)cc2)c(=O)c1N=Nc1ccc(S(=O)(=O)O)cc1`, “inactive”.
On the same count and under the same terms, with `O=C(Oc1ccccc1)c1cccc(C(=O)Oc2ccccc2)c1` the entry was “inactive”; with `CCCCCCCCCCCCCCCCO`, “inactive”; with `CC(C)NCC(O)c1ccc(O)c(O)c1` (stereo not given), “inactive”.
`NC1CCCCC1`: the outcome was inactive.
On the same count and under the same terms, the entry for `COc1ccc(OC(F)(F)F)cc1CN[C@H]1CCCN[C@H]1c1ccccc1` is “inactive”; for `CCCCCCCCCC[N+](C)(C)[O-]` it is “inactive”; for `CCCCCCC(CCCCCCCCCCC(=O)OCC(COC(C)=O)OC(C)=O)OC(C)=O` (stereo not given) it is “inactive”.
On the same count and under the same terms, the entry for `COC(=O)[C@H]1[C@H]2C[C@@H]3c4[nH]c5cc(OC)ccc5c4CCN3C[C@H]2C[C@@H](OC(=O)c2cc(OC)c(OC)c(OC)c2)[C@@H]1OC` is “inactive”; for `CO[C@@H]1COCC[C@@H]1N[C@@H]1CC[C@@](C(=O)N2CCc3ncc(C(F)(F)F)cc3C2)(C(C)C)C1` it is “inactive”; for `NC(=Nc1ccccc1)Nc1ccccc1` it is “inactive”.
Consider `COC(=O)CCCC(=O)OC`, for which the compound was classed as inactive.
Still for that read-out and setting: the entry for `O=C(O)c1cccnc1` is “inactive”; for `CCc1nc(N)nc(N)c1-c1ccc(Cl)cc1` it is “inactive”; for `O=C(O)CN(CC(=O)O)CC(=O)O` it is “inactive”.
For `CN(C)CCCN1c2ccccc2Sc2ccc(Cl)cc21`, the outcome was inactive.
The same measure, in the same setting: the entry for `CC(=O)[C@@]1(O)CC[C@H]2[C@@H]3CCC4=CC(=O)CC[C@]4(C)[C@H]3CC[C@@]21C` is “inactive”; for `C/C=C/c1ccc(OC)cc1` it is “inactive”.
On to `O=C(N[C@@H](c1ccccc1)[C@@H]1CCCCN1)c1cccc(C(F)(F)F)c1Cl`, for which the result was inactive.
Same read-out and setting: the entry for `CN(C)C(=O)NC1(c2ccccc2)CCN(CCC[C@]2(c3ccc(Cl)c(Cl)c3)CCCN(C(=O)c3ccccc3)C2)CC1` is “inactive”.
Still for that read-out and setting: with `CCCCOC(=O)CCCCC(=O)OCCCC` the entry was “inactive”.
The same measure, in the same setting: with `C=CCCCCCCCCCCCC` the entry was “inactive”; with `Nc1nc(Cl)nc2c1ncn2[C@H]1C[C@H](O)[C@@H](CO)O1`, “inactive”.
Regarding `COc1ccc(C(=O)Nc2nc3ccccc3c(NCc3ccccc3)c2C#N)cc1`, the outcome was inactive.
Still for that read-out and setting: with `O=Cc1ccccc1C=O` the entry was “inactive”.
As to `Cc1c(C)c2c(c(C)c1O)CCC(C)(COc1ccc(CC3SC(=O)NC3=O)cc1)O2` (stereo not given), the compound was called inactive.
Same read-out and setting: with `CCCCC(CC)COP(=O)(OCC(CC)CCCC)OCC(CC)CCCC` (stereo not given) the entry was “inactive”.
Consider `CC(=O)OC1CC(C)OC(C)O1` (stereo not given), for which the result was inactive.
Same read-out and setting: the entry for `CC(C)OC(=O)C(C)(C)Oc1ccc(C(=O)c2ccc(Cl)cc2)cc1` is “inactive”.
